PubChem BioAssay (NCATS)
Calls of active or inactive are those of the source. No rule for the calls is given here.

Experiment: qHTS assay for small molecule activators of the human pregnane X receptor (PXR) signaling pathway (AID 720659); also: 0% is about no effect
Conditions: DPX-2 HepG2 CYP3A4-luciferase, 24 h; series mostly up to 92.3 µM; activation: at the top concentration

SMILES | activation
CNc1nc(=O)n(C2CCCCC2)c(=O)n1C | 3.37% (inactive)
CCCCCCCC[Si](Cl)(Cl)Cl | 3.53% (inactive)
CCCCCCCOC(=O)c1ccccc1C(=O)OCCCCCCC | 3.48% (inactive)
C=Cc1ccc(P(c2ccccc2)c2ccccc2)cc1 | -3.68% (inactive)
CCCCCCCCCCCCCCCCCCN | 3.71% (inactive)
CC(=O)N(CCN(C(C)=O)C(C)=O)C(C)=O | 0.929% (inactive)
CCCC/C=C\CCCCCCCCO | 15.7% (inactive)
Nc1cc(Cl)nc(C(=O)O)c1Cl | -6.3% (inactive)
C[Si](Cl)(Cl)[Si](C)(Cl)Cl | 21.6% (inactive)
CCCCCCCCCc1ccccc1 | -1.03% (inactive)
CS/C(=N\O)C(=O)N(C)C | 2.93% (inactive)
C[Si](Cl)(Cl)c1ccccc1 | 9.89% (inactive)
COC(=O)c1c(Cl)nn(C)c1S(=O)(=O)NC(=O)Nc1nc(OC)cc(OC)n1 | 10.4% (inactive)
CC1(C)CC(NCCCCCCNC2CC(C)(C)NC(C)(C)C2)CC(C)(C)N1 | 24.8% (inactive)
